The target in test [1] is ATP-dependent 6-phosphofructokinase (Trypanosoma brucei brucei) (UniProt O15648). The experiment in a line: qHTS Assay to Find Inhibitors of T. brucei phosphofructokinase: hit validation (AID 492961).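 Further: luminescence reports ADP formed as PFK phosphorylates fructose-6-phosphate with ATP; series mostly up to about 51 µM; on the % scale 0 is the no-effect control and ±100 the full control effect.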 In short, it runs like this:
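ADP-Glo luminescence read-out of ADP formed by 1.25 nM PFK from 0.1 mM ATP and 0.5 mM F6P (TEA pH 8.0, 45 min, RT). Compounds titrated; activity normalized to no-enzyme and full-enzyme controls.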

Test [2] can be described thus: Validation screen for small molecules that induce genotoxicity in human embryonic kidney (HEK293T) cells expressing luciferase-tagged ELG1 (AID 493106). Further: 0% is about no effect. Summed up:
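Cells were dispensed at 2,000 per well, then 23 nL compound or DMSO was pinned in. After 16 hr at 37 °C and 5% CO2, ONE-Glo reagent was added. Luciferase activity was measured following 30 min at room temperature.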

Test [3] concerns the target ATPase family AAA domain-containing protein 5 (Homo sapiens) (UniProt Q96QE3). The experiment in a line: Validation screen for small molecules that inhibit ELG1-dependent DNA repair in human embryonic kidney (HEK293T) cells expressing luciferase-tagged ELG1 (AID 493107). Further: nearly all actives have a fitted effect of over 70% in size. Further: potency means the concentration at half of the fitted maximal effect. In short, it runs like this:
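Cells are dispensed in 1536-well format, then 5-fluorouridine and compound are pinned in. After a 16 hr incubation at 37 °C and 5% CO2, ONE-Glo is added and luciferase measured on a CCD imager.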

Test [4] concerns the target Thyrotropin-releasing hormone receptor (Homo sapiens) (UniProt P34981). The experiment in a line: qHTS for Small Molecule Agonists and Allosteric Enhancers of Human TRH Receptor: Validation Screen for Agonists (AID 493127;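 active means calcium activation more than 3 SD above the typical response in the agonist read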;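 further: intracellular calcium rise by fluo-8 fluorescence before TRH EC20 addition; 0% is about no effect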). To be noted: TRH receptor agonist cell assay; at 2 µM; stronger effect = higher value. Summed up:
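Compounds are added by online pintool to dye-loaded TRHR cells while fluorescence is recorded every second. A rise in calcium signal during the agonist read marks activation; a later 10 nM TRH addition (EC20) serves the separate enhancer mode.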
On the technique in general: In qHTS, concentration-response curves come from the screen itself.

The nature of test [5]: Nrf2 qHTS screen for inhibitors: Validation (AID 493153; active means well fitted inhibition curve with a large enough effect in the main read-out, with a control signal flat, not every such curve was filed as active). To be noted: Potency: luciferase luminescence; viability change: measured here: cytotoxicity max response. In short, it runs like this: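 A549 ARE_Fluc, 5% FBS OPTI-MEM; cpd titration, 18-24 h, 37°C/5% CO2. Read 1: CellTiter-Fluor (Ex 405/Em 525), cytotox. Read 2: luciferase lum, Nrf2 activity.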
The nature of test [6]: qHTS for Inhibitors of Cell Surface uPA Generation: Validation Assay (AID 493164).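 Further: RAW 264.7 macrophage cells exposed to compound for 18 h; 0% is about no effect.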 In short, it runs like this: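 ATP-Lite luminescence read-out: ATP remains high when uPA activity-dependent LF translocation into the cytoplasm is blocked. RAW 264.7 cells, 18 h compound exposure at 37 C; 7-point titration, 2.45 nM to 38.3 uM final.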
The target of test [7] is Galactokinase (Homo sapiens) (UniProt P51570). The test can be described thus: qHTS Validation Assay for Inhibitors of Human Galactokinase (GALK) (AID 493189). Further: 0% is about no effect. In short, it runs like this: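 GALK (5 nM) with 35 uM ATP and 100 uM galactose in HEPES pH 8.0 with MgCl2, NaCl, DTT and BSA. Reaction ran 1 h at room temperature. Residual ATP read by Kinase-Glo Plus luminescence.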
Chain of Galactokinase (Homo sapiens) (P51570 whole entry, looked up): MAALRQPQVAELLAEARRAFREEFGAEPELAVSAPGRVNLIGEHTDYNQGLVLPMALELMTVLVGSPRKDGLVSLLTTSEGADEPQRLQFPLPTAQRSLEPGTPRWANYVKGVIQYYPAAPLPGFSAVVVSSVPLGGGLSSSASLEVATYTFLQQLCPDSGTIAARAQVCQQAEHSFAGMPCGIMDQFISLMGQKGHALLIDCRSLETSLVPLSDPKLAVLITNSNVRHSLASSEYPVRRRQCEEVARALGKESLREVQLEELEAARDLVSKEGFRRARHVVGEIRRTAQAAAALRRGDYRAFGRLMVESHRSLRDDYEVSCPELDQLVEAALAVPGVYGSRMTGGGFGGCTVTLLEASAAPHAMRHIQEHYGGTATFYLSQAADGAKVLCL

Test [8] is described as follows: Validation screen for small molecules that induce DNA re-replication in SW480 colon adenocarcinoma cells (AID 504364). Further: 0% is about no effect. In short, it runs like this: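 Image-based qHTS: compounds were incubated with SW480 cells for 48 hr, nuclei stained with Hoechst, and per-nucleus fluorescence intensity scanned to flag cells with excess DNA content.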
Test [9] has as its target Peptidyl-prolyl cis-trans isomerase NIMA-interacting 1 (Homo sapiens) (UniProt Q13526). The test can be described thus: qHTS Validation Assay to Find Inhibitors of Pin1 (AID 504536; active means well fitted inhibition curve with a large enough effect in the polarisation, with a control signal flat, not every such curve was filed as active; the % refers to the polarisation;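 further: 0% = full Pin1 enzyme wells and -100% = no-enzyme wells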). Summed up: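 Fluorescence polarization competition: compounds (titration) displace HiFluor-488-labeled Pin1-1b peptide from Pin1 (0.3 uM final) in pH 7.5 HEPES buffer with DTT, 10 min at room temperature; %Activity normalized to no-enzyme wells, curves fitted.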

For test [10], the target named is Phosphoglycerate kinase, glycosomal (Trypanosoma brucei brucei) (UniProt P07378). The experiment in a line: qHTS Validation Assay to Find Inhibitors of Phosphoglycerate Kinase (AID 504547).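 Further: control wells lack PGK and mark full inhibition.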 Summed up: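 Luminescence end-point (Kinase-Glo Plus, 10 min) after a 60 min room-temperature coupled reaction. GAPDH at 100nM final supplies 1,3-BPG to PGK. Buffer: 100mM TEA pH 7.6, 5mM MgCl2, 0.01% Tween-20. Wells lacking PGK served as controls.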
Chain of Phosphoglycerate kinase, glycosomal (Trypanosoma brucei brucei) (P07378 whole entry, looked up): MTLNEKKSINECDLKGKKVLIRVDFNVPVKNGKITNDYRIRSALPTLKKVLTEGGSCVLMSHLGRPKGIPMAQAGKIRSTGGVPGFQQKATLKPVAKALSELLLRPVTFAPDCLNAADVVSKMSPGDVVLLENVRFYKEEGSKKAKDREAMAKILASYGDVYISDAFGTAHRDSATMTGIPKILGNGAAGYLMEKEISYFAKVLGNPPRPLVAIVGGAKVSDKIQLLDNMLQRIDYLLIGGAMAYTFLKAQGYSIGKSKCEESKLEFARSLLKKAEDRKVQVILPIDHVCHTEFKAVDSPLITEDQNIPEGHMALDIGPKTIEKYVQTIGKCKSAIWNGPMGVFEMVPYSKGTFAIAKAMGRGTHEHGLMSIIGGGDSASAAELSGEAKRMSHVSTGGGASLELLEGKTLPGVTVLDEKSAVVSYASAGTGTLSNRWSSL

Test [11] concerns the target phosphoglycerate mutase (Leishmania major) (UniProt Q4Q090). The experiment in a line: qHTS Validation Assay to Find Inhibitors of Phosphoglycerate Mutase (AID 504548). Further: series mostly up to about 58 µM; on the % scale 0 is the no-effect control and ±100 the full control effect. Summed up:
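Lm PGAM 1.25nM final; 100 mM TEA pH 7.6, 5 mM MgCl2, 0.01% Tween-20; 45 min RT; Kinase-GloPlus, 10 min; end-point luminescence. Enzyme-free wells as negative controls.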

For test [12], the target named is Ubiquitin carboxyl-terminal hydrolase 1 (Homo sapiens) (UniProt O94782). The experiment in a line: Inhibitors of USP1/UAF1: Pilot qHTS (AID 504865).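 Further: rhodamine fluorescence freed from ubiquitin-rhodamine substrate followed over time; top concentration of the series differs between compounds; on the % scale 0 is the no-effect control and ±100 the full control effect; nearly all actives have a fitted effect of over 35% in size.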 In short, it runs like this: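 USP1/UAF1 complex at 1 nM preincubated 15 min at room temperature with compound, then Ub-Rho substrate added at 150 nM final. Fluorescence (480/540 nm) read kinetically in 50 mM HEPES pH 7.8, 0.5 mM EDTA, 1 mM TCEP, 0.1 mg/ml BSA, 0.01% Tween-20.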
Chain of Ubiquitin carboxyl-terminal hydrolase 1 (Homo sapiens) (O94782 whole entry, looked up): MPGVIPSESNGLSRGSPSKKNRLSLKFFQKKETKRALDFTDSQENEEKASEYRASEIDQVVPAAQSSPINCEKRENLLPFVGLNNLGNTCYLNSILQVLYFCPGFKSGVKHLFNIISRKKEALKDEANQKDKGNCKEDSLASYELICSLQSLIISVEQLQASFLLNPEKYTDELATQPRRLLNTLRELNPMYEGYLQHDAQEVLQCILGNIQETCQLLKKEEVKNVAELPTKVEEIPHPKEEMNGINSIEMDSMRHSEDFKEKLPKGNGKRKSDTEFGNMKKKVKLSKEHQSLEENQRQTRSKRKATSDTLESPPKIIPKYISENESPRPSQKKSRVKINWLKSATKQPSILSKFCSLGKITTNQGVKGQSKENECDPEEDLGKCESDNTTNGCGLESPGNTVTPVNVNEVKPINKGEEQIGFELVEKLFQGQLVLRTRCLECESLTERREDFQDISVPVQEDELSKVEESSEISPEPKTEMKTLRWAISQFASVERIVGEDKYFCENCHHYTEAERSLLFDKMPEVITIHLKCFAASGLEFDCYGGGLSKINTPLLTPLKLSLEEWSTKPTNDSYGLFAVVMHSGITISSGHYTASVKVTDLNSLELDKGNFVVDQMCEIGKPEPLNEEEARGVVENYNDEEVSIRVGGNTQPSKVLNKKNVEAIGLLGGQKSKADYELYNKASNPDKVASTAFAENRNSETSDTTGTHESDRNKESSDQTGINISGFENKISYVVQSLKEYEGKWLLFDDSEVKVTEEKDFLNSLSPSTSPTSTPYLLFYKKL

Test [13] in a line: qHTS for Inhibitors of ATXN expression: Validation of Cytotoxic Assay (AID 588349). Further: on the % scale 0 is the no-effect control and ±100 the full control effect. Summed up:
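Titrated compounds are added to cultured HEK293 cells, which are then held at 37 degrees C for 72 hr; loss of intracellular ATP, measured with CellTiter Glo, indicates toxicity.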

Test [14] can be described thus: qHTS for Inhibitors of ATXN expression: Validation (AID 588378). Further: series mostly up to about 57 µM; on the % scale 0 is the no-effect control and ±100 the full control effect; nearly all actives have a fitted effect of over 75% in size. In short, it runs like this:
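HEK293 cells carrying ATXN2-firefly luciferase reporter, treated with compound 24 h at 37 °C. Viability read first by CellTiter-Fluor (405/525 nm), then reporter expression by Bright-Glo luminescence; controls were a known ATXN2 expression inhibitor and a luciferase inhibitor.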

Records with an inconclusive call do not appear. Activity calls are given as the source filed them. Unless noted, the call rests on the fitted dose curve; in most records, active means well fitted curve in the direction sought with a large enough effect; inconclusive means small, poorly fitted or top-dose-only effect, or another doubt; inactive means no such curve, though single readings can be large; an effect the other way counts as inactive or inconclusive.

Chain of ATPase family AAA domain-containing protein 5 (Homo sapiens) (Q96QE3 whole entry, looked up, the tested form may be a part): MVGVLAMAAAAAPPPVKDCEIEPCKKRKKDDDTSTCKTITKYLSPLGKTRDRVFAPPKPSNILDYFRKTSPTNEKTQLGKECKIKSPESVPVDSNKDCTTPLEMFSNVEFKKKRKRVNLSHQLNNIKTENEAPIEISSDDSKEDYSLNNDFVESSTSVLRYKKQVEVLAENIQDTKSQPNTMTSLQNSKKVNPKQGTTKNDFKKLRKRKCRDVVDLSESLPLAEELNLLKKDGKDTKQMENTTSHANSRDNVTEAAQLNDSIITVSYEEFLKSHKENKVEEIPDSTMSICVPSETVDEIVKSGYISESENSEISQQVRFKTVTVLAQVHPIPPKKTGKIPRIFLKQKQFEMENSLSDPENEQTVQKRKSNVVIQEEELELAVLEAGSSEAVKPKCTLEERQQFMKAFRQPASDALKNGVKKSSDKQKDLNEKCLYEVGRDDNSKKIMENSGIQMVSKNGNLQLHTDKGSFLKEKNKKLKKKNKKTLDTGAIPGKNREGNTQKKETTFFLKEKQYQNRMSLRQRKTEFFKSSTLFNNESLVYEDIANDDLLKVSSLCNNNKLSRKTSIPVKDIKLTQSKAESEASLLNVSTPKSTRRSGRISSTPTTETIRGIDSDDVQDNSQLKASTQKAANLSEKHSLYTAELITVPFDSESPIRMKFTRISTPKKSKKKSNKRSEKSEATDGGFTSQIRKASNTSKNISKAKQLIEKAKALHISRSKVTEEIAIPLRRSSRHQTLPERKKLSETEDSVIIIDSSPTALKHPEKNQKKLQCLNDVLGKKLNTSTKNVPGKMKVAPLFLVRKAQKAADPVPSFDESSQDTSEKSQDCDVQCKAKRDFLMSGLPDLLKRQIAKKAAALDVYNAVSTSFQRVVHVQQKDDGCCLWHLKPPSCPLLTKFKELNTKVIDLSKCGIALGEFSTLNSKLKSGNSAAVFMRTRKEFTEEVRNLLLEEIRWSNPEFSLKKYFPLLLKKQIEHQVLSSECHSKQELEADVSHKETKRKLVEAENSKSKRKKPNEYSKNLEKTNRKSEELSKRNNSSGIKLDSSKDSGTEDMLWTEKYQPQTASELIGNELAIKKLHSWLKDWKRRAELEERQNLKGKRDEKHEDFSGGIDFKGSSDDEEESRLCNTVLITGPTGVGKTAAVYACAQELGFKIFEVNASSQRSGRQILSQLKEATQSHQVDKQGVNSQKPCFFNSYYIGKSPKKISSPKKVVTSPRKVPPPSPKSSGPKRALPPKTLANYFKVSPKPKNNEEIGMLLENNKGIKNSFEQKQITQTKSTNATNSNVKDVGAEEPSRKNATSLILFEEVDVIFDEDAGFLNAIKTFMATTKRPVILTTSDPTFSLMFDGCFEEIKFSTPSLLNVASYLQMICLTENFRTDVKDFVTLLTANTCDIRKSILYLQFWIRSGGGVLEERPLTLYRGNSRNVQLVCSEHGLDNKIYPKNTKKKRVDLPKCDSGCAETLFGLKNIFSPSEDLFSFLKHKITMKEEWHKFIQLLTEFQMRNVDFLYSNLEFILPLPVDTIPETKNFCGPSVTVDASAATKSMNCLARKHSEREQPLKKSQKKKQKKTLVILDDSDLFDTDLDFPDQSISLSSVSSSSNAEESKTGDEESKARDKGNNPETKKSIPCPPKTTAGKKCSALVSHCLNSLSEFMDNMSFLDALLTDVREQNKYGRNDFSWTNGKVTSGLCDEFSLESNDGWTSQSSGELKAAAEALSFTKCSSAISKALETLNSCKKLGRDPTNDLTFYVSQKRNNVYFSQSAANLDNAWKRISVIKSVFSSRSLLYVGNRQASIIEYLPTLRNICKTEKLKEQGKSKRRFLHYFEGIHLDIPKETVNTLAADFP
Chain of Peptidyl-prolyl cis-trans isomerase NIMA-interacting 1 (Homo sapiens) (Q13526 whole entry, looked up): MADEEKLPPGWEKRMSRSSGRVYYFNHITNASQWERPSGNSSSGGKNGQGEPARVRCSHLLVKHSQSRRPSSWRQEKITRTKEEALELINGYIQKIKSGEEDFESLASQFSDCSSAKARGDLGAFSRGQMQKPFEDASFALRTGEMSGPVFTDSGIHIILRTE
Chain of Thyrotropin-releasing hormone receptor (Homo sapiens) (P34981 whole entry, looked up): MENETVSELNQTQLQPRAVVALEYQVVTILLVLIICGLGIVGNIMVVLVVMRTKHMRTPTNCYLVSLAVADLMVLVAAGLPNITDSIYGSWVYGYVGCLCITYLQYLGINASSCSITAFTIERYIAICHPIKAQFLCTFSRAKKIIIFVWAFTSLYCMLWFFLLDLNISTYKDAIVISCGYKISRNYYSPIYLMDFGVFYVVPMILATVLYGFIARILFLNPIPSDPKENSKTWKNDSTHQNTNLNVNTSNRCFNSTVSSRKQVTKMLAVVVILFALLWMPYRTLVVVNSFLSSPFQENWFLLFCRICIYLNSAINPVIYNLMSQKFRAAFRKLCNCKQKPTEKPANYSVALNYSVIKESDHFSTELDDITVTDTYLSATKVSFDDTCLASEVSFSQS
Chain of ATP-dependent 6-phosphofructokinase (Trypanosoma brucei brucei) (O15648 whole entry, looked up): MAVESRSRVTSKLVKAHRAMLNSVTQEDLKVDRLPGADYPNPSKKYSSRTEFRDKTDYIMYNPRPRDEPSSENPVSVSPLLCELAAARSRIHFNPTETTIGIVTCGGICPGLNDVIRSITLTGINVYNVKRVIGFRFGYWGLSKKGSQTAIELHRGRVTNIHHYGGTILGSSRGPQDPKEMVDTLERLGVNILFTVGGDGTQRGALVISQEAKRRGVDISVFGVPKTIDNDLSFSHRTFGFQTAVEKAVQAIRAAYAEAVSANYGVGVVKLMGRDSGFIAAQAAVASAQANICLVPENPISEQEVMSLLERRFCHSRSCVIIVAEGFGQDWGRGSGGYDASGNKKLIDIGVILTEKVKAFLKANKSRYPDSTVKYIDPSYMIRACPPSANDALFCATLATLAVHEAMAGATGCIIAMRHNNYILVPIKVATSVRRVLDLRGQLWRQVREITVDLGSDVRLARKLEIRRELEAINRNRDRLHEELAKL

As for `CN(C)C(=O)Oc1cccc([N+](C)(C)C)c1`, the molecule was called inactive in test [1], in [6], in [7], in test [8], in [9] and in test [10]. Moreover, in test [11], the call was inactive. In addition, the Potency result in [2], in [3], in [5], in test [12] and in test [13] was “inactive” each time. Also, in [4], the activation was 0.625% (inactive). Moreover, in test [5], the viability change worked out at 0.794%.

On to `CNCCCN1c2ccccc2CCc2ccccc21`, for which the molecule was classed as inactive in test [1], in [6], in test [7], in test [8], in test [9] and in test [10]. Also, the molecule was called inactive in [11]. The Potency entry in test [2], in test [3], in test [5] and in [12] was “inactive” each time. Also, the viability change in test [5] was -3.92%.

As to `CC(N=C(NC#N)Nc1ccncc1)C(C)(C)C` (centres undefined), the molecule was called inactive in test [1], in [6], in [8] and in test [9]. Besides, the Potency result in [2], in test [3], in test [5], in test [12] and in [13] was “inactive” throughout. Moreover, in test [5], the viability change is -0.502%.

`CCCCNc1ccc(C(=O)OCCN(C)C)cc1`: the call in [1], in test [6], in test [7], in test [8], in test [9] and in [10] was inactive. Moreover, the molecule was called inactive in test [11]. The Potency entry in test [2], in test [3], in [5], in test [12], in test [13] and in test [14] was “inactive” in each case. Besides, in test [4], the activation is 1.31% (inactive). Besides, in test [5], the viability change is 2.59%.

For `COC(=O)[C@@H](N)Cc1ccc(O)c(O)c1`, the molecule was classed as inactive in test [1], in test [6], in test [7], in test [8], in [10] and in test [11]. Moreover, the Potency result in [2], in test [3], in [5], in test [12] and in test [14] was “inactive” throughout. The activation in test [4] was 1% (inactive). Besides, in test [5], the viability change is -11.8%.

On to `C[C@H](CS)C(=O)N1CCC[C@H]1C(=O)O`, for which the outcome in test [1], in [6], in test [8], in [9], in [10] and in test [11] was inactive. Further, the Potency entry in test [2], in test [3], in test [5] and in [13] was “inactive” throughout. Moreover, the activation in test [4] was -0.375% (inactive). Moreover, the viability change in [5] was 0.828%.

In the case of `C[N+](C)(C)CCCCCCCCCC[N+](C)(C)C`, the call in test [1], in [6], in [7], in test [8], in test [9] and in [11] was inactive. Besides, the Potency result in test [2], in test [3], in [5], in test [12], in [13] and in test [14] was “inactive” each time. Further, in [5], the viability change is -2.44%.

For `NC/C=C/C(=O)O`, the result in [1], in test [6], in test [7], in test [8], in test [9] and in [10] was inactive. The result in [11] was inactive. Further, the Potency entry in test [2], in test [3], in test [5], in test [12], in test [13] and in test [14] was “inactive” in each case. Also, the activation in [4] was 0.688% (inactive). Moreover, the viability change in test [5] was -0.253%.

For the molecule `COC(=O)[C@H]1[C@H]2C[C@@H]3c4[nH]c5cc(OC)ccc5c4CCN3C[C@H]2C[C@@H](OC(=O)c2cc(OC)c(OC)c(OC)c2)[C@@H]1OC`, the molecule was called inactive in test [1], in [6], in test [7], in test [10] and in test [11]. The Potency result in test [2], in test [5] and in [13] was “inactive” throughout. Further, in test [3], the Potency is 11.6 µM (active). Further, in [5], the viability change is -13.6%.
